This is a sample that favours compounds with a hit; in the whole collection about 2.5% have one here.
PK Bst – alters activity of Bacillus stearothermophilus pyruvate kinase. AID 361. purified pyruvate kinase, luminescence ATP production; ribose 5-phosphate activator present at AC10. actives 1.2% (n = 51,000). Potency, µM; in the data active = potency below about 11 µM; inconclusive = mostly about 12 µM to 25 µM;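 the screen sought inhibitors and activators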;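 also: scaled between full activation by ribose 5 phosphate and full inhibition by luteolin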
FLuc inh – inhibitors of firefly luciferase. P08659. purified firefly luciferase, luminescence, 8 min. Potency, µM (doses to about 57.1 µM), for inactives: at the top dose activity change, negative = inhibition, hits mostly inhibitors. actives 2.2% (n = 72,000). AID 411; active = well fitted inhibition curve with a large enough effect; inconclusive = small, poorly fitted or top-dose-only effect; also: nearly all actives have a fitted effect of over 40% in size
Target sequence (P08659 whole entry, looked up): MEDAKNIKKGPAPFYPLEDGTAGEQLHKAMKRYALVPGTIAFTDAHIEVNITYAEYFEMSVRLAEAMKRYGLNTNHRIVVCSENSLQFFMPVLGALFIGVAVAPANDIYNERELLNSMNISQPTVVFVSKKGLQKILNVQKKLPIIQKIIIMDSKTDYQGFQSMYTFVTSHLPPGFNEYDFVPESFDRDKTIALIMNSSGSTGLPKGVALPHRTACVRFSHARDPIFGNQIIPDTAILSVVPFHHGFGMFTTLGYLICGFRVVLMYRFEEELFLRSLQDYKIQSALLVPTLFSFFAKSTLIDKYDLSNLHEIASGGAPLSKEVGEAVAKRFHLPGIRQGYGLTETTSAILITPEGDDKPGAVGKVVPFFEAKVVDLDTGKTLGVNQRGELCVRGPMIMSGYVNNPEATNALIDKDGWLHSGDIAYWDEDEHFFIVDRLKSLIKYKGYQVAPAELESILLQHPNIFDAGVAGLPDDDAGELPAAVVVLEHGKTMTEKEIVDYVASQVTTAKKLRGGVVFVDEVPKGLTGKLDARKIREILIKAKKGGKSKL
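Firefly luciferase (PKLight detection mix) with 10 uM ATP in pH 7.2 imidazole buffer (KCl, MgCl2, Tween 20, BSA). Compounds tested across a concentration series (qHTS). Luminescence read after 8 min at ambient temperature.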
An asterisk follows results filed as active; i = inactive; ? = inconclusive; . = no result shown; [ ] = another dose, or the depositor's remark. Unless noted, % is scaled to controls: 0 for no effect and ±100 for the full control effect; potency is read from the fitted curve at half-maximal effect.

SMILES	PK Bst	FLuc inh
Oc1oc(-c2ccco2)nc1C=Nc1cccc(Cl)c1	i	-6%[25.5 µM]
COc1cc(-c2nnn(CC(=O)NC3CCS(=O)(=O)C3)n2)ccc1OCc1ccccc1 (centres undefined)	.	13µM*
NCCOc1ccccn1	.	3%[11.4 µM]
Cc1ccc2oc(=O)c3cnn(CC(=O)NC4CCC(C)CC4)c3c2c1 (centres undefined)	.	1%
CCOC(=O)c1cnc(SCc2nc(N)nc(Nc3ccccc3)n2)nc1N	>57	-14%
Cc1onc(-c2c(F)cccc2Cl)c1C(=O)OCC(=O)NCc1ccco1	>57	-3%
Cc1ccc2nc(SCCC#N)nc(C)c2c1	?	2%
CCOc1ccc(NC(C)=O)cc1	.	6%[25.5 µM]
COc1cccc(C(=O)Nc2c(F)c(F)c(F)c(F)c2F)c1	>57	3%
COc1ccc(-c2nc(C#N)c(N3CCOCC3)o2)cc1OC	.	-1%
O=C(COc1ccccc1O)Nc1ccccc1Cl	.	-21%
CNC(=O)CCn1nc(-c2ccc(Cl)cc2)c2ccccc2c1=O	>57	3%
Cc1ccc(-c2nnc3sc(-c4ccc5c(c4)OCCO5)nn23)cc1	>57	-1%
Cc1ccc(OCc2nc(-c3ccccn3)no2)c(Br)c1	.	5µM*
CC1CCCC(NC(=O)COC(=O)Cc2cn3ccsc3n2)C1C (centres undefined)	>57	-1%
CC1CCN(C(=O)c2ccc(C(=O)N3CCC(C)CC3)cc2)CC1	>57	-2%
Cn1c(-c2ccc(CN3CCCCC3)o2)nc2ccccc21	>11	13µM*
Cc1nc2c3cnn(-c4ccccc4)c3ncn2n1	.	-13%
Cc1cn2nc(N)c3ccccc3c2n1	8.8*	-3%
N#Cc1nc(-c2ccc(OCc3ccc(Cl)cc3)cc2)oc1NCCCn1ccnc1	0.33*	5%
Cn1nnnc1SCc1nnc(-c2ccc(Cl)cc2)o1	>57	5%
CS(=O)(=O)N1CCC2(CCCN(c3ccccn3)C2)CC1	.	-1%[11.4 µM]
Cc1cc(OCc2nc(-c3cccnc3)no2)c(C)cc1Br	>57	1%
COc1cccc(C(=O)Nc2ccc(N(C)C)cc2)c1OC	i	16µM*
CC(=Nc1cccc(O)c1)c1sc2ccccc2c1O	8.2*	7.9µM*
SMILES	PK Bst	FLuc inh
COCCn1c(C)cc(C(=O)COC(=O)C23CC4CC(CC(O)(C4)C2)C3)c1C	i	13µM*
CCOC(=O)C1CCCN(C(=O)Cn2cnc3c2c(=O)n(C)c(=O)n3C)C1 (centres undefined)	.	2%
Cc1cc(N2CCOCC2)nc2ccc(NC(=O)CCC(=O)N3CCCC(C)C3)cc12 (centres undefined)	.	25µM*
Cc1nn2cc(-c3ccc(-c4ccccc4)cc3)nc2s1	.	1µM*
CC(C)c1ccc(OCc2nc(-c3ccccn3)no2)c(Br)c1	.	16µM*
CCOC(=O)c1ccc2c(c1)nc(COc1ccccc1C#N)n2CC	>57	-1%
O=C(Nc1nc(-c2cccs2)cs1)c1ccc(Cl)s1	.	-15%
Cc1c(C(=O)Nc2ccccc2)sc2nc(-c3ccccc3)cn12	i	-20%
CN(C)c1ccc(C2=NOC(CN3C(=O)c4ccccc4S3(=O)=O)C2)cc1 (centres undefined)	.	16µM*
CC(=O)NC(CCS(C)(=O)=O)C(=O)Nc1cccc(Cl)c1Cl (centres undefined)	.	-6%
Cc1onc(-c2ccccc2)c1C(=O)N1CCCN(C(=O)c2c(-c3ccccc3)noc2C)CC1	>57	-1%
COc1ccc(C2C(C(C)=O)=C(O)C(=O)N2CCO)c(OC)c1 (centres undefined)	>57	2%
COCC(=O)N1CCC2(CCN(Cc3cc(C(F)(F)F)cc(C(F)(F)F)c3)CC2)CC1	.	1%[11.4 µM]
CCOc1ccc(NC(=O)C2CC(C)=C(C)CC2C(=O)O)cc1 (centres undefined)	.	0%
COc1ccc(C2=C(N)c3ccccc3C2=O)cc1	.	13µM*
O=C(Oc1ccc2c(c1)OCC2=O)c1ccccc1	>57	-16%
COc1ccc(-c2cc(C(=O)N3CCN(c4ccccn4)CC3)c3ccccc3n2)cc1	2.2*	1.3µM*
CCC(=O)Oc1ccc(C(CC)C(CC)c2ccc(OC(=O)CC)cc2)cc1 (centres undefined)	>26	0%[25.5 µM]
Cc1ccc(/C(O)=C2/C(=O)C(=O)N(Cc3ccco3)C2c2cccs2)cc1 (centres undefined)	>26	-6%[25.5 µM]
COC(=O)c1sc2ccccc2c1N	.	-8%
Fc1ccc(-c2nnc(Cc3nnc(-c4ccc(F)cc4)o3)o2)cc1	>57	-5%
Cc1ccc(NC2=Nc3ccccc3CS2)cc1	4.1*	4µM*
Cn1cccc1C(=O)NC(=O)CSc1nnc(C2CC2)n1-c1ccccc1	>57	0%
CCN(CC)c1ccc2cc(C(=O)Nc3ccccn3)c(=O)oc2c1	i	1µM*
O=C(NCc1cccs1)Nc1cccs1	>57	-4%
SMILES	PK Bst	FLuc inh
Cn1cccc1Cc1nnc(SCC(=O)NC2CCCC2)n1CCc1ccccc1	.	2%
Clc1ccc(OCCn2ccnc2)c2ccccc12	.	1%
COc1ccc2nc3oc(C(=O)N4CCCCC4)cc3cc2c1	?	13µM*
COc1ccc2c(c1)S/C(=C\C(=O)c1ccncc1)N2C	.	5µM*
COc1ccc(CNC(=O)c2ccc3nccnc3c2)cc1	.	3%
COc1ccc(OC)c2[nH]c(=O)c(CCNC(=O)c3ccc(S(=O)(=O)N(C)C)cc3)cc12	>57	-1%
Cc1ccc(SCc2nc(-c3ccccn3)no2)cc1	>57	-4%
C[C@@H](CS(=O)(=O)Cc1ccccc1)C(N)=O	.	-1%[11.4 µM]
COC(=O)/C=c1/sc2nc3ccccc3n2c1=O	.	-5%
Nc1nncn1C(=O)c1cccs1	2.5*	3%
O=C(CN1CCC(c2nc3ccccc3[nH]2)CC1)Nc1ccc2c(c1)OCO2	>57	-2%
Cc1nn2cc(-c3ccc(Cl)cc3)nc2s1	?	3.2µM*
CC(C)(C)Cc1nnc(NS(=O)(=O)Cc2ccccc2)s1	.	2%
S=C(c1ccc(-c2ccc(Cl)c(Cl)c2)o1)N1CCOCC1	.	7.9µM*
CCOC(=O)c1[nH]c(C)c(/C=N/O)c1C	>57	1%
CCn1ccc(C(=O)Oc2ccc(C(C)C)cc2)n1	i	13µM*
COc1cc2c(cc1OC)CN(C(=O)CC1CC3CCC1C3)CC2 (centres undefined)	i	13µM*
CCc1nnc(NC(=O)Cn2nnc(-c3ccccc3F)n2)s1	>57	2%
c1cncc(-c2noc(-c3ccco3)n2)c1	.	-12%
CN(C)S(=O)(=O)N1CCN(S(=O)(=O)c2ccc(F)cc2)CC1	>57	0%
CCOc1ccc(NC(=O)c2ccccc2O)cc1	2.5*	1.3µM*
O=C1CC(c2ccccc2)Cc2nc(NCc3ccco3)ncc21 (centres undefined)	5.2*	3.2µM*
O=C(Cc1ccccc1)Nc1ccc(CN2CCOCC2)cc1	>57	-25%
COc1cccc(-c2nc(-c3ccc(NC(=O)c4cccnc4)cc3)no2)c1	>57	1%
CN(C)C(=O)CCc1nc(-c2ccc(C(C)(C)C)cc2)no1	>57	2%
SMILES	PK Bst	FLuc inh
CCOC(=O)C1=C(C)N(c2ccccc2)C(=O)C1CC(=O)O (centres undefined)	>57	2%
O=C(Oc1ccccc1C(=O)N1CCOCC1)c1cccc(Br)c1	>57	-8%
CCOC(=O)N1CCN(C(=O)CSc2nnc(-c3ccc(C(C)(C)C)cc3)o2)CC1	.	1.3µM*
CC(=O)c1c(C)[nH]c(C(=O)CSc2nnc(C3CCCCC3)n2N)c1C	>57	-1%
O=C(NCCCn1ccnc1)c1cn(-c2ccccc2)nc1-c1ccc(F)cc1	i	13µM*
CCOc1ccc(-n2c(COc3ccc(C)cc3)nnc2SCC(N)=O)cc1	>57	2%
O=C1c2oc3ccc(F)cc3c(=O)c2C(c2ccncc2)N1CCN1CCOCC1 (centres undefined)	.	6%
